Bioassay records from PubChem BioAssay.
The list is not random: actives were taken first. Their share in the collection is about 4%.
GDH-TPI inh = counter-screen for M. tuberculosis FBA inhibitors: GDH-TPI coupled enzymes; inhibition, % at 4.8 µM; AID 588335; GDH-TPI coupled enzyme counterscreen, NADH absorbance; actives 1.2% (n = 360,000); in the data active = inhibition above about 30%
UGM FP inh = Mtb UDP-galactopyranose mutase inhibition | actives 0.06% (n = 320,000) | inhibition, % at 10 µM | purified UGM, fluorescence polarization probe displacement | AID 504406; in the data active = inhibition above about 10%, passing the limit was not always enough; inconclusive = no clear call, values can overlap the other calls
Mtb bLac sens = beta-lactam sensitization of Mtb H37Rv; M. tuberculosis H37Rv growth with meropenem, percent inhibition; inhibition, % at 25 µM; actives 0.27% (n = 330,000); call rule not given here;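 also: growth measured after seven days incubation then overnight dye step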
RecA intein inh = Mtb RecA intein splicing inhibition; cell-free RecA intein splicing, fluorescence; inhibition, % (concentration not given with the values); actives 0.75% (n = 290,000); in the data active = inhibition above about 30%; inconclusive = no clear call, values can overlap the other calls
Target sequence (P9WHJ3 whole entry, looked up): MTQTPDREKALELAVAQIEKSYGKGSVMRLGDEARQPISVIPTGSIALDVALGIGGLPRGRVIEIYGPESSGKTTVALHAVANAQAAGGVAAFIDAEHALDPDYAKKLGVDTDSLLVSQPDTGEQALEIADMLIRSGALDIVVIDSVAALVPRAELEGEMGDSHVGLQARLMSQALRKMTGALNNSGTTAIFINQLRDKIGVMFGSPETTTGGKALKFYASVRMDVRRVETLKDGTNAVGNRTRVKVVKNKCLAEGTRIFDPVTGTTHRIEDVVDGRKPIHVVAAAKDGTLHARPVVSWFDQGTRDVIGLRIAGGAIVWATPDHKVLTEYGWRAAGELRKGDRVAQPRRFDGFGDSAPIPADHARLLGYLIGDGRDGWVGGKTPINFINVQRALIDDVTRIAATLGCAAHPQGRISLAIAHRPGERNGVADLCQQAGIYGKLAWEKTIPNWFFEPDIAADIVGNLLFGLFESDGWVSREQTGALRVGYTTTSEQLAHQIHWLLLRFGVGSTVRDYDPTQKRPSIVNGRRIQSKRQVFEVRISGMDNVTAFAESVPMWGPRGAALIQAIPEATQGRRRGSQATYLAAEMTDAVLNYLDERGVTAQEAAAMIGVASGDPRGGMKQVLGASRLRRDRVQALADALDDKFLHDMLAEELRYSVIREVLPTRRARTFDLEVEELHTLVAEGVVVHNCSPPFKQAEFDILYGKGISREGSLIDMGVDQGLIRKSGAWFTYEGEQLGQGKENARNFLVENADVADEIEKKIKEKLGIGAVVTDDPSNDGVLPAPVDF
Mtb FBA inh = inhibits M. tuberculosis FBA enzyme; P9WQA3; purified M. tuberculosis FBA, fluorescence read-out; inhibition, % at 1 µM; actives 2.3% (n = 360,000); AID 588726; in the data active = inhibition above about 27%
Rv3671c protease = Rv3671c (M. tuberculosis) protease inhibition. actives 0.048% (n = 320,000). inhibition, % at 5.96 µM. P9WHR9; in the data active = inhibition above about 38%;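 also: extracellular domain of Rv3671c used as enzyme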
Numbers stand for hits; 0 = inactive; ? = inconclusive; - = not tested or not shown; + = active, no number.

SMILES	GDH-TPI inh	UGM FP inh	Mtb bLac sens	RecA intein inh	Mtb FBA inh	Rv3671c protease
COc1cc(/C=C/C(=O)OCC(=O)NCCN2C(=O)CSC2=O)ccc1OCC#N	0	0	0	-	0	0
O=C1Nc2ccccc2C1Cc1ccccn1 (stereo unspecified)	0	0	0	0	0	0
Cc1c(OCC(=O)N2CCC(C(=O)O)CC2)ccc2c3c(c(=O)oc12)CCC3	0	0	0	0	0	0
CN1/C(=C\C=C\C2=[N+](C)c3ccc4ccccc4c3C2(C)C)C(C)(C)c2ccccc21	-	0	0	-	-	187
COc1cc(-c2cc3nc4ccccc4n3c(N)c2C#N)cc(OC)c1OC	0	0	0	0	+	0
CCCOc1ccc(-c2nc(C#N)c(N3CCC(C(N)=O)CC3)o2)cc1	0	0	0	0	+	0
Cc1cc(=O)oc2cc3oc(=O)cc(C)c3cc12	0	0	0	0	0	0
COc1ccc(C(=O)N(CN2CCCC2=O)c2nccs2)cc1OC	46	0	?	0	0	0
COc1cccc(-c2nnc(Nc3nc4c(F)cccc4s3)o2)c1	59	0	0	0	134	0
COc1ccc(C=NNc2nc3ccccc3s2)cc1	0	-	-	-	0	-
C/C(=C\c1ccco1)C1C(C#N)=C(N)Oc2n[nH]c(-c3ccc(C)cc3)c21 (stereo unspecified)	0	0	0	0	0	0
Cc1ccc(C2=C(O)C(=O)C(c3ccc(C)cc3)=C(O)C2=O)cc1	0	-	-	-	0	-
C#CCn1cc(/C=N/NC(=O)c2cc3ccccc3o2)c2ccccc21	32	0	0	0	0	0
COc1ccccc1C=NN=Cc1ccccc1OC	31	-	-	-	0	-
O=C(N/N=C/c1ccco1)c1cc(-c2cccc(Br)c2)nc2ccccc12	41	0	0	0	0	0
N#Cc1nc(-c2ccccc2F)oc1N1CCCC1	0	0	0	0	+	0
N#Cc1nc(-c2ccccc2)oc1NCC1CCCO1 (stereo unspecified)	0	0	0	0	171	0
CCOC(=O)c1cn2nc(Oc3ccc(NC(C)=O)cc3)ccc2n1	0	0	0	0	0	0
O=c1ccc(Br)c[nH]1	0	0	0	0	0	0
COc1ccc(Cl)cc1C=CC=NNS(=O)(=O)c1ccc(C)cc1	37.1	-	-	-	0	-
Cc1c(C)c2c(OCC(=O)NCC3CCC(C(=O)O)CC3)cc3c(c2oc1=O)CCC(C)(C)O3 (stereo unspecified)	0	-	-	-	120	-
CC1(C)SC(=S)N(/N=C/c2ccc(O)cc2)C1N(O)C(=O)Nc1ccc([N+](=O)[O-])cc1 (stereo unspecified)	35.0	0	0	0	0	0
O=C(N/N=C/c1ccc2c(c1)OCO2)c1cc(-c2ccccc2Cl)nc2ccccc12	0	0	0	0	0	0
Cc1ccc(/C(=N/Nc2nc3ccccc3s2)C2=C(O)c3ccccc3C2=O)cc1	0	0	0	0	0	0
CNc1nc(N)c([N+](=O)[O-])c(NCc2ccccc2)n1	42	0	0	0	0	0
SMILES	GDH-TPI inh	UGM FP inh	Mtb bLac sens	RecA intein inh	Mtb FBA inh	Rv3671c protease
COc1cc2cc(CN(CCO)C(=O)c3cccs3)c(=O)[nH]c2cc1OC	37	0	-	0	0	0
CCC(=O)/C=C1/Sc2ccc(OC)cc2N1CC	35.2	0	0	0	0	0
N/C(=N\N=C\c1ccc(O)c(O)c1)c1nonc1N	41	0	0	0	0	0
CCCOc1ccc(N)cc1N	0	0	0	30	0	0
COc1ccccc1N1C(=O)S/C(=C\c2ccc(C)s2)C1=O	34.3	0	0	0	0	0
C/C(CC(=O)Nc1ccccn1)=N\NC(=O)c1ccccc1O	0	0	0	0	0	0
O=C(CSc1nc(-c2ccccc2)cc(C(F)(F)F)n1)NCc1ccco1	0	0	0	0	0	0
O=C(N/N=C/c1ccc([N+](=O)[O-])o1)c1cc(-c2ccncc2)nc2ccccc12	40	0	0	0	0	0
CN(CC1COc2ccccc2O1)C(=O)CCNS(=O)(=O)c1ccc(F)c(Cl)c1 (stereo unspecified)	0	-	-	-	0	-
NS(=O)(=O)c1ccc(NC(=S)NNC(=O)c2ccc(Br)o2)cc1	33	0	0	0	0	0
O=C(NCCCCCCCN1CCCCCCC1)C(C1CCCCC1)C1CCCCC1	0	-	-	-	0	-
COCCCNC(=O)c1ccc2c(c1)ncn2-c1ccc(C)cc1C	0	0	0	0	150.3	0
CC1=CS/C(=C(/C#N)C(=O)N2CCOCC2)N1c1ccccc1	32	0	0	0	0	0
Cc1c(C)c2c(OCC(=O)N3CCC(C(=O)O)CC3)cc3c(c2oc1=O)CCC(C)(C)O3	36	0	0	0	+	0
Cc1noc(C)c1C(=O)OC(C)C(=O)Nc1ccc(C(N)=O)cc1 (stereo unspecified)	0	0	0	-	0	0
O=C(CSc1nnc2c(n1)[nH]c1ccccc12)Nc1nncs1	0	0	0	0	0	0
CCN(CC)c1ccc(/C=N/NC(=O)CNC(=O)C2COc3ccccc3O2)c(O)c1 (stereo unspecified)	33	0	0	0	0	0
CCN(CC)S(=O)(=O)c1ccc(NC(=O)c2cc(-c3cccs3)nc3ccccc23)cc1	0	0	0	0	0	0
O=C(N/N=C/c1ccc(N2CCOCC2)cc1)c1cccs1	32	0	0	0	0	0
CCN(CC)c1ccc(/C=N/NC(=O)CCC(=O)NCc2ccccc2)c(O)c1	40	0	0	0	0	0
Cc1cc(C)nc(NC(=O)/C=C/c2ccccc2Cl)c1	0	0	0	0	0	0
N=c1oc2ccc3ccccc3c2cc1-c1nnc2n1CCCCC2	0	0	0	-	+	0
CN(C)c1ccc(/C=C/C(=O)c2ccc3c(c2)OCCO3)cc1[N+](=O)[O-]	0	0	0	0	0	0
Cc1ccc2nc(C)cc(Nc3ccc4c(c3)OCCO4)c2c1	33	0	0	0	0	0
CC1CCCCN1Cc1c(O)ccc2c(=O)c(-c3nc4ccccc4s3)coc12 (stereo unspecified)	0	0	0	0	0	0
SMILES	GDH-TPI inh	UGM FP inh	Mtb bLac sens	RecA intein inh	Mtb FBA inh	Rv3671c protease
CC(C)(C)OC(=O)N[C@@H](C(=O)OC(C)(C)C)c1ccc(Br)cc1	0	0	0	-	0	0
O=C(NCCS(=O)(=O)NC1CCCC1)c1ccccc1	0	0	0	0	0	0
CCN(CC)C(=O)c1cc2c(=O)n3ccccc3nc2s1	0	0	0	0	186.2	0
Cc1cc(C(=O)Nc2ccc(F)c(Cl)c2)on1	0	0	0	0	0	0
C=CCN1C(c2cccc(C(F)(F)F)c2)=CS/C1=C(/C#N)c1nnc(N2CCOCC2)n1-c1ccccc1	0	0	0	0	0	0
CCn1c(-c2cc(-c3ccc(C)cc3)nc3ccccc23)n[nH]c1=S	0	0	0	0	0	0
O=C(CCN1C(=O)/C(=C\c2ccccc2F)SC1=S)N1CCCCC1	0	0	0	0	0	0
Cn1cc(/C=N/NC(N)=S)c2ccccc21	37.0	0	0	0	0	0
CCc1nc2ccc(C(=O)NCCCN(C)C)cn2c1N(C)CCCc1ccccc1	0	-	-	-	0	-
Cc1cccc(CSC(Nc2ccc(F)cc2)=C(C#N)C#N)c1	0	0	0	53.1	0	0
COC(=O)c1cc(CC(=O)c2ccc(O)cc2O)c(C)o1	36	0	0	0	0	0
